“And” between values parts separate entries of the source, which are not always exact repeats. Equal values may be shown once. The panel holds about 83,000 compounds, 20% with a hit somewhere; the sample as a whole holds those more often.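 Note: values are percent growth. 100 is the growth of untreated cells, values between 100 and 0 indicate rising inhibition; between -100 and 0 indicates cell death.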 The source made the active and inactive calls. Rule for the calls: active = growth percent below 10; inactive = the rest.
Test system: HL-60(TB) leukemia
Experiment: NCI-60 one-dose screen, 48 h (100 = growth as untreated, 0 = no growth, -100 = all killed)
Conditions: 10 µM unless noted

| SMILES | growth |
| --- | --- |
| Cn1cc(-c2csc(-c3cn(C(=O)OC(C)(C)C)c4ccc(Br)cc34)n2)c2ccnc(Cl)c21 | 115% (inactive) |
| O=C1CC23OC4ON=C(Br)C4C2C(O)c2ccccc2N13 (stereo not given) | 102% (inactive) |
| Clc1cccc(-c2cc(-c3ccc4c(c3)OCCO4)[nH]n2)c1 | 15.2% [25 µM] (inactive) |
| O=C1c2ccccc2C(=O)c2c(NCCNCCO)ccc(NCCNCCO)c21 | 64.9% (inactive) and 11.4% (inactive) and 2.46% (active) |
| COc1ccccc1Nc1nc2c(s1)C1=CC[C@H]3[C@@H]4CC[C@H]([C@H](C)CCCC(C)C)[C@@]4(C)CC[C@@H]3[C@@]1(C)CC2 | 102% (inactive) |
| Nc1c(Br)cc(Br)cc1-c1n[nH]c(=O)[nH]c1=O | 94.4% (inactive) |
| NC1CCC(C(=O)O)CC1 (stereo not given) | 113% (inactive) and 110% (inactive) |
| CC1(C)Cc2c(sc3ncn4nc(-c5ccc(O)cc5)nc4c23)CO1 | 62.1% (inactive) |
| CCOC(=O)c1cc(/C(=N\O)c2cc(OC)c(OC)c(OC)c2)n2c(C)cccc12 | 3.22% (active) |
| CCCCCCN1C(=O)C2=C(c3ccc(Cl)cc3)Nc3c(c(C)nn3-c3ccccc3)C2c2ccccc21 (stereo not given) | 102% (inactive) |
| COc1ccccc1CNC(=O)C1c2ccccc2C(=O)N(CC(C)C)C1c1cccs1 (stereo not given) | 67.9% (inactive) |
| O=C(O)/C=C/C=C/c1ccccc1 | 106% (inactive) and 112% (inactive) |
| CC(C)(C)c1ccc(Cn2cc(CSc3nc4ccccc4s3)nn2)cc1 | 93.7% (inactive) |
| O=C1c2ccccc2C(=O)c2c1ccc1[nH]c(CCl)nc21 | -37.4% (active) |
| C/C(=C\C(=N\N=C(N)N)c1ccc(Cl)cc1)c1ccc(Cl)cc1 | -68% (active) |
| CCCC(=O)Oc1ccc(/C(=C(\C)c2ccc(OC)cc2)c2ccc(OCCN3CCCCC3)cc2)cc1 | 89.6% (inactive) |
| COc1cccc2c(=O)c3c(sc12)c(N1CCNCC1)nc1ccccc13 | -52.2% (active) |
| Cc1cccc(C)c1NC(=O)CN(CC(C)C)CC(O)COc1ccccc1 (stereo not given) | 98% (inactive) |
| O=C1C=CC(=O)N1c1cccc(N2C(=O)C=CC2=O)c1 | 97.9% (inactive) |
| CN(C)c1ccc(C(Cc2ccc3ccccc3n2)Cc2ccc3ccccc3n2)cc1 | 16% (inactive) and 73.5% (inactive) |

| SMILES | growth |
| --- | --- |
| COc1cc(-c2cc(=O)oc3cc(O)ccc23)cc(OC)c1OC | 86.3% (inactive) |
| Nc1ncnc2c1C(c1ccccc1)c1ccc3ccccc3c1O2 (stereo not given) | 82.4% (inactive) |
| CNC(=O)NCC1OC(n2cnc3c(NC(=O)Nc4ccccc4)ncnc32)C(O[Si](C)(C)C(C)(C)C)C1O[Si](C)(C)C(C)(C)C (stereo not given) | 23.5% (inactive) |
| COc1ccc2c(c1)sc1nc(-c3ccc(Br)cc3)cn12 | 80.7% (inactive) |
| O=C1c2cccnc2C(=O)c2c1c(C(=O)OCCN1CCCCC1)c1ccccn21 | -46.5% (active) |
| CCN(CC)CCCOc1ccc2c(c1)O/C(=C\c1cccc(OC)c1)C2=O | 97.4% (inactive) |
| CN(C)c1ccc(-c2cc(-c3cccc(NS(C)(=O)=O)c3)nc(N)c2C#N)cc1 | 2.91% (active) |
| COc1cccc(CCC2CCCN(c3cc(C)nc(N)n3)C2)c1 (stereo not given) | 1.26% (active) |
| O=C(O)CNC1=C(Cl)C(=O)c2ccccc2C1=O | 122% (inactive) |
| Cn1cc(-c2csc(-c3cn(CCCN4CCCCC4)c4ccc(F)cc34)n2)c2cccnc21 | 56.3% (inactive) |
| CCS(=O)(=O)c1cc(=O)[nH]c(=O)[nH]1 | 117% (inactive) |
| OC(c1ccccn1)C(O)c1ccccn1 (stereo not given) | 97.3% (inactive) |
| O=C(/C=C/c1ccccc1)c1cccc(O)c1 | 72.1% (inactive) |
| NS(=O)(=O)OCC1OC(n2cnc3cncnc32)C(O)C1O (stereo not given) | 37.8% [0.1 µM] (inactive) and 27.5% [0.1 µM] (inactive) |
| CCN(CC)CC(O)CNc1c2ccc([N+](=O)[O-])cc2nc2cc(OC)c(OC)cc12 (stereo not given) | -17.5% (active) |
| COc1ccc(OC)c(-c2nc(SCC(=O)c3ccc(C#N)cc3)[nH]c(=O)c2C#N)c1 | 106% (inactive) |
| COc1ccc(C(=O)Nc2ncc(Cc3ccc(F)cc3)s2)cc1 | -2.26% (active) |
| O=C(/C=C/c1ccc[nH]1)c1ccc(-n2ccc(C(F)(F)F)n2)cc1 | -18.4% (active) |
| O=c1c2c([nH]c3ccccc13)CCCC2 | 97.6% (inactive) and 5.42% (active) |
| Clc1ccc2nc(Cl)c3ccccc3c2c1 | 92.3% (inactive) |
